Measured values as given in PubChem BioAssay (NCATS).
Inconclusive results are not listed. The source made the active and inactive calls. Unless noted, calls come from the whole dose curve; as a rule, active = well fitted curve in the direction sought with a large enough effect; inconclusive = small, poorly fitted or top-dose-only effect, or another doubt; inactive = no such curve, though single readings can be large; an effect the other way counts as inactive or inconclusive.

Legend:
[1] = molecular target: Lysosomal acid glucosylceramidase (Homo sapiens) (UniProt P04062); experiment: Glucocerebrosidase-p2 (AID 348; in the data active = potency below about 10 µM; note: potency is the fitted concentration of half-maximal effect); conditions: purified GBA, blue fluorogenic substrate, 40 min
In short: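 Normal human glucocerebrosidase (0.2 nM) with blue fluorogenic substrate (80 uM final) in citrate/phosphate pH 5.9 with 10mM sodium taurocholate, 0.01% tween-20; 40 min RT, NaOH/glycine stop; fluorescence Ex 365/Em 440; AC50 from a titration from 0.6 nM upwards.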

[2] = AP1 Signaling Pathway (AID 357; active = well fitted curve in either direction with a large enough effect, not every such curve was filed as active; note: % is set by controls: 0 for no effect and ±100 for the full control effect); conditions: ME-180 AP-1-bla reporter, EGF-induced, beta-lactamase ratio, 5 h; at 7.69 µM (top of the series) unless noted
In short: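 AP-1-bla ME-180 cells with beta-lactamase reporter under AP-1 response element, stimulated with EC50 EGF; compounds titrated, 5 hours at 37 degrees Celsius. CCF4 read at 460/530 nm ratio; positive and negative modulators judged by AC50.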

[3] = molecular target: Cytochrome P450 1A2 (Homo sapiens) (UniProt P05177); experiment: p450-cyp1a2 (AID 410; calls by dose curve; note: potency is the fitted concentration of half-maximal effect;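 for activity change, negative = inhibition: -100% = full effect of reference inhibitor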); conditions: recombinant CYP1A2, luciferin-ME demethylation, luminescence; series mostly up to 57 µM
In short: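 Luminescent demethylation readout: Luciferin-ME (100uM, equal to Km) turned over by 20nM CYP1A2 for 60 min at room temperature after NADPH regeneration addition, following 10 min compound preincubation. Normalization used 57 uM furafylline as full inhibition.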

[4] = NFAT Signaling Pathway (AID 444; active = well fitted curve in either direction with a large enough effect, not every such curve was filed as active;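 note: carbachol stimulus at about its EC50 of 1 µM final; % is set by controls: 0 for no effect and ±100 for the full control effect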); conditions: Jurkat NFAT-bla M1, carbachol, beta-lactamase ratio, 5 h; at 7.69 µM (top of the series) unless noted
In short: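 Jurkat cells with NFAT-driven β-lactamase reporter and co-expressed M1 receptor, stimulated with carbachol (final 1 uM, ~EC50), compound titration, 5 h at 37 °C. CCF4 loaded 1 h at RT; 460/530 nm ratio gave %activity and AC50.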

[5] = Stat Signaling Pathway (AID 446; active = well fitted curve in either direction with a large enough effect, not every such curve was filed as active;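 note: ME-180 cervical cancer cells given 40 pM IL-6 alongside compound; SIE-controlled beta-lactamase reporter measured as 460/530 nm FRET emission ratio; % is set by controls: 0 for no effect and ±100 for the full control effect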); conditions: ME-180 (cervical carcinoma) SIE beta-lactamase reporter, IL-6 stimulated, 5 h; at 7.69 µM (top of the series) unless noted
In short: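 Compound effects on IL-6-induced STAT reporter activity were measured in ME-180 cells. After overnight culture, cells were co-treated with 40 pM IL-6 for 5 hrs before beta-lactamase substrate loading at room temperature.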

[6] = molecular target: Glucocorticoid receptor (Homo sapiens) (UniProt P04150); experiment: GR-GFP Redistribution (AID 450;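 active = compounds whose dose series gives a full or clear partial fitted curve of increased nuclear translocation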; note: potency is the fitted concentration of half-maximal effect); conditions: U2OS GR-GFP nuclear translocation, laser cytometry, 2 h
[7] = molecular target: Glucocorticoid receptor (Homo sapiens) (UniProt P04150); experiment: GR-EFC Redistribution (AID 451; calls by dose curve; note: potency is the fitted concentration of half-maximal effect); conditions: CHO-K1 GR-EFC translocation, beta-gal luminescence, 2 h
In short: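 CHO-K1 cells expressing nuclear EA and GR-ED fragments of b-gal; compounds titrated up to 46 uM final, 2 h at 37 C. GR nuclear translocation read as complemented b-gal luminescence after 1 h RT detection.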

[8] = molecular target: Mitogen-activated protein kinase 10 (Mus musculus) (UniProt Q61831); experiment: JNK3 AlphaScreen Assay (AID 530; active = well fitted curve in either direction with a large enough effect, not every such curve was filed as active;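 note: kinase came from lysate of stimulated human HepG2 cells; signal reports phosphorylation of biotinylated GST-cJun 1-79 at Ser73 with 10 µM ATP; % is set by controls: 0 for no effect and ±100 for the full control effect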); conditions: JNK3 lysate, c-Jun phosphorylation; series mostly up to 57.1 µM
In short: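 Activity was read by AlphaScreen after JNK3-containing HepG2 lysate (cytokine pre-activated) phosphorylated biotinylated GST-cJun with 10 uM ATP at room temperature. Phospho-Ser73 cJun antibody with Protein-A acceptor beads provided detection.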

[9] = qHTS Assay for Lipid Storage Modulators (AID 1519; calls by dose curve); conditions: Drosophila S3 cells, BODIPY lipid droplet/cell ratio, laser cytometry, cells loaded with oleic acid; for activity change, negative = inhibition: at 57.5 µM (top of the series)
In short: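 Cells seeded at 5,000 per well were treated with compounds over a concentration series and loaded with oleic acid (400 uM, as added). Lipid droplet fluorescence (488 nm excitation, 500-530 nm channel) was read by laser-scanning cytometry and normalized to 20 uM Triacsin C.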

[10] = molecular target: Dual specificity protein kinase CLK4 (Homo sapiens) (UniProt Q9HAZ1); experiment: qHTS Assay for Inhibitors of CDC-like Kinase 4 (Kinase-Glo Assay) (AID 1770); conditions: recombinant Clk4, Kinase-Glo ATP depletion luminescence; series mostly up to 66.7 µM; note: nearly all actives have a fitted effect of over 65% in size; note: potency is the fitted concentration of half-maximal effect
In short: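 Substrate mix (RS peptide 100 uM, ATP 1 uM) dispensed, compound pinned in, then Clk4 added to 25 nM final. Incubated 4.5 h at RT; Kinase-Glo reagent added, luminescence read after 5 min.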

[11] = molecular target: Dual specificity protein kinase CLK4 (Homo sapiens) (UniProt Q9HAZ1); experiment: qHTS Assay for Inhibitors of CDC-like Kinase 4 (ADP-Glo Assay) (AID 1771); conditions: recombinant CLK4, ADP-Glo luminescence; series mostly up to 80 µM; note: nearly all actives have a fitted effect of over 70% in size; note: potency is the fitted concentration of half-maximal effect
In short: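 ADP production was read by ADP-Glo luminescence after residual ATP depletion, following 1 h room-temperature reaction of 25 nM Clk4, 1 uM ATP and 100 uM RS peptide with MgCl2, EGTA, DTT and Triton X-100.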

[12] = molecular target: Dual specificity protein kinase CLK4 (Homo sapiens) (UniProt Q9HAZ1); experiment: qHTS Assay for Inhibitors of CDC-like Kinase 4 (ADP-FP Assay) (AID 1795); conditions: Transcreener ADP fluorescence polarization; series mostly up to 50 µM; note: nearly all actives have a fitted effect of over 60% in size; note: potency is the fitted concentration of half-maximal effect
In short: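 Clk4 6.25 nM; RS peptide 100 uM; ATP 1 uM; 25 mM Tris pH 7.5, 10 mM MgCl2; 1 h reaction. ADP detected via antibody/orange tracer FP displacement; TG003 positive control.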

[13] = Primary qHTS for small molecule stabilizers of the endoplasmic reticulum resident proteome: Secreted ER Calcium Modulated Protein (SERCaMP) assay (AID 1508630); conditions: SH-SY5Y GLuc-SERCaMP (Gaussia luciferase released on ER calcium loss) secretion, thapsigargin, luminescence; series mostly up to 38.4 µM; note: % is set by controls: 0 for no effect and ±100 for the full control effect
In short: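 The SH-SY5Y reporter protocol was run at 3 concentrations up to 38.3 uM (primary) or 11 concentrations (follow-up): 16 h compound, 100 nM thapsigargin for 4 h, then extracellular luciferase luminescence.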

[14] = molecular target: 3',5'-cyclic-AMP phosphodiesterase 4B (Homo sapiens) (UniProt Q07343); experiment: qHTS Assay for Inhibitors of PDE-IV (AID 607; active = well fitted activation curve with a large enough effect in the main read-out, with a control signal flat, not every such curve was filed as active; note: % of control where 0% means no effect); conditions: HEK293 ACTOne CNG channel cells, membrane potential fluorescence; series mostly up to 22.9 µM
In short: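 ACTOne HEK293 cells carry a modified cAMP-gated CNG channel and express endogenous PDE4; plated 1000 cells/well, compounds up to 22.9 uM final. Membrane-potential dye fluorescence (ex 535/em 590) was read; parental cells received 10 uM forskolin + 100 uM RO 20-1724.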

[15] = molecular target: Cytochrome P450 3A4 (Homo sapiens) (UniProt P08684); experiment: qHTS Assay for Activators of Cytochrome P450 3A4 (AID 885); conditions: recombinant CYP3A4, Luciferin-PPXE luminescence, 60 min; series mostly up to 57.1 µM; note: nearly all actives have a fitted effect of over 65% in size
In short: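 CYP3A4 activity: Luciferin-PPXE O-dealkylation, 25uM substrate, 200mM KPO4, RT throughout. Read-out is luciferase luminescence; higher values reflect activation.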

[16] = molecular target: Ubiquitin carboxyl-terminal hydrolase 1 (Homo sapiens) (UniProt O94782); experiment: Inhibitors of USP1/UAF1: Pilot qHTS (AID 504865); conditions: purified USP1/UAF1, Ub-rhodamine cleavage fluorescence; series mostly up to 54.9 µM;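 note: rhodamine fluorescence freed from ubiquitin-rhodamine substrate followed over time; top concentration of the series differs between compounds; % is set by controls: 0 for no effect and ±100 for the full control effect; nearly all actives have a fitted effect of over 35% in size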
In short: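 In 50mM HEPES pH 7.8 containing 0.5mM EDTA, 1mM TCEP, 0.1 mg/ml BSA and 0.01% Tween-20, 1nM USP1/UAF1 is exposed to compound for 15 min, then Ub-Rho (150nM final) is added and fluorescence is read over time.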

[17] = measured here: cell count channel max response
[18] = measured here: lipid channel max response

Cytochrome P450 1A2 (Homo sapiens), sequence (P05177 whole entry, looked up): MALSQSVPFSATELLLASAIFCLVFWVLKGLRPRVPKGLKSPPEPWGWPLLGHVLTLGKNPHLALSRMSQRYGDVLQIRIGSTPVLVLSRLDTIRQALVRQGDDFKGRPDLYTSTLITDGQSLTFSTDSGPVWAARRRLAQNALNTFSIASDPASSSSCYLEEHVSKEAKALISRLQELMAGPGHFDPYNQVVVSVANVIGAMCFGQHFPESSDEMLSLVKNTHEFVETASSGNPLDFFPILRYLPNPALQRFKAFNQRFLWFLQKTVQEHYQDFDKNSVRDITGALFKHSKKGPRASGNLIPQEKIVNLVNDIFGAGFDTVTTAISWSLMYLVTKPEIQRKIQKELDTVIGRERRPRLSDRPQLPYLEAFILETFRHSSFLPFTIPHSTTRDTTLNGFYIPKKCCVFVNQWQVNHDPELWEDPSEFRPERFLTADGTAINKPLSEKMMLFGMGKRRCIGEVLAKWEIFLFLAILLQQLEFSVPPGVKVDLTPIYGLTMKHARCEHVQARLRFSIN
Glucocorticoid receptor (Homo sapiens), sequence (P04150 whole entry, looked up, the tested form may be a part): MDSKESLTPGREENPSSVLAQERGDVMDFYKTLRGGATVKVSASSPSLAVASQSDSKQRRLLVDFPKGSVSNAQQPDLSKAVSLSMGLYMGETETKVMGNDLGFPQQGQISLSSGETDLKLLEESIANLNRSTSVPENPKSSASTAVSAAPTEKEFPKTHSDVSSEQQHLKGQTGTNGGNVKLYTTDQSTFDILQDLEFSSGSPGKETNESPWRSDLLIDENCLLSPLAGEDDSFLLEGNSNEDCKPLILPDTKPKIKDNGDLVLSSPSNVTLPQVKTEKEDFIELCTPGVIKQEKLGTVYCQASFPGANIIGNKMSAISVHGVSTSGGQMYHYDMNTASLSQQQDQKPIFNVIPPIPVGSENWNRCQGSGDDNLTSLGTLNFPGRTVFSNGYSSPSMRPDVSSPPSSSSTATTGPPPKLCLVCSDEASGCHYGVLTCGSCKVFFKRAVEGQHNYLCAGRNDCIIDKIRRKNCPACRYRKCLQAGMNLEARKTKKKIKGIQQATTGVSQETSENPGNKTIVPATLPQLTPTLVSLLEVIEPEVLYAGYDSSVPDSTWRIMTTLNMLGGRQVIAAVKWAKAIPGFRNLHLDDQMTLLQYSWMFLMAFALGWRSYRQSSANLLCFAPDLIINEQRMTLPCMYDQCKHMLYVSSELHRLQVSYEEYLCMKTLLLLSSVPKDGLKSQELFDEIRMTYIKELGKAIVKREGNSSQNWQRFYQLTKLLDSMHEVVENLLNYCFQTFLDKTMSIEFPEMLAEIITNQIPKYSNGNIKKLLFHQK
Cytochrome P450 3A4 (Homo sapiens), sequence (P08684 whole entry, looked up): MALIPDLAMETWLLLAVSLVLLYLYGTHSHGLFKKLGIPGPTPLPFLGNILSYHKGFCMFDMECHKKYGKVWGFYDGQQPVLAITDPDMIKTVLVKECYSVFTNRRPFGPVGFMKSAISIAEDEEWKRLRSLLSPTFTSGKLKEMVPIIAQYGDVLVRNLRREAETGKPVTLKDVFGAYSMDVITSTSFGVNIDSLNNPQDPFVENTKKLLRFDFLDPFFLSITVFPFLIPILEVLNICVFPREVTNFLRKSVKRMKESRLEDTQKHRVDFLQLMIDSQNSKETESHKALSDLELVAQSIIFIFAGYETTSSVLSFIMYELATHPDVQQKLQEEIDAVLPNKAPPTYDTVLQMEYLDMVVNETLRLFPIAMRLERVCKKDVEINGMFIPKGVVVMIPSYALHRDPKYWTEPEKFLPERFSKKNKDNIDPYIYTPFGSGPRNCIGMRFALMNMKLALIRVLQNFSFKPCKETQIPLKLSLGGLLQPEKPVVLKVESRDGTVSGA
Ubiquitin carboxyl-terminal hydrolase 1 (Homo sapiens), sequence (O94782 whole entry, looked up): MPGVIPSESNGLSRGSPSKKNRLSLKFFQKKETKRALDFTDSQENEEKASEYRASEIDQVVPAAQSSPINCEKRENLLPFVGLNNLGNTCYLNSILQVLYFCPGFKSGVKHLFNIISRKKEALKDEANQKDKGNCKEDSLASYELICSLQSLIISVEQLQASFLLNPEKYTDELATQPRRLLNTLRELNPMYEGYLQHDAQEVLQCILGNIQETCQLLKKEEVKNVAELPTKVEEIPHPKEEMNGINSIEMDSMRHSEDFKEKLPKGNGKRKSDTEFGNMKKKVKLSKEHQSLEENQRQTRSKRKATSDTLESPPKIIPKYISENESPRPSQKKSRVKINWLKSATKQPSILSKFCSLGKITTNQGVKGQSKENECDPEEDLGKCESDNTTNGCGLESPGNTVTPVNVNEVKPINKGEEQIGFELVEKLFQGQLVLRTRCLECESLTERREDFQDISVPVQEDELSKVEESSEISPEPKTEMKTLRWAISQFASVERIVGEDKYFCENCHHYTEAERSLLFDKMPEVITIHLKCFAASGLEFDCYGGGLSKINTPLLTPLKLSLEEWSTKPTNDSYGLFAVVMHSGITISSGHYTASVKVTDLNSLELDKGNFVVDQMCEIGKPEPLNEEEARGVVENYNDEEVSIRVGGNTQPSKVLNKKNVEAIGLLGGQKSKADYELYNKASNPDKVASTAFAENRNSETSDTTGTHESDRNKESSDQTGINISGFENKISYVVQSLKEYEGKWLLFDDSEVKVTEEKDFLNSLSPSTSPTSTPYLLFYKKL
3',5'-cyclic-AMP phosphodiesterase 4B (Homo sapiens), sequence (Q07343 whole entry, looked up): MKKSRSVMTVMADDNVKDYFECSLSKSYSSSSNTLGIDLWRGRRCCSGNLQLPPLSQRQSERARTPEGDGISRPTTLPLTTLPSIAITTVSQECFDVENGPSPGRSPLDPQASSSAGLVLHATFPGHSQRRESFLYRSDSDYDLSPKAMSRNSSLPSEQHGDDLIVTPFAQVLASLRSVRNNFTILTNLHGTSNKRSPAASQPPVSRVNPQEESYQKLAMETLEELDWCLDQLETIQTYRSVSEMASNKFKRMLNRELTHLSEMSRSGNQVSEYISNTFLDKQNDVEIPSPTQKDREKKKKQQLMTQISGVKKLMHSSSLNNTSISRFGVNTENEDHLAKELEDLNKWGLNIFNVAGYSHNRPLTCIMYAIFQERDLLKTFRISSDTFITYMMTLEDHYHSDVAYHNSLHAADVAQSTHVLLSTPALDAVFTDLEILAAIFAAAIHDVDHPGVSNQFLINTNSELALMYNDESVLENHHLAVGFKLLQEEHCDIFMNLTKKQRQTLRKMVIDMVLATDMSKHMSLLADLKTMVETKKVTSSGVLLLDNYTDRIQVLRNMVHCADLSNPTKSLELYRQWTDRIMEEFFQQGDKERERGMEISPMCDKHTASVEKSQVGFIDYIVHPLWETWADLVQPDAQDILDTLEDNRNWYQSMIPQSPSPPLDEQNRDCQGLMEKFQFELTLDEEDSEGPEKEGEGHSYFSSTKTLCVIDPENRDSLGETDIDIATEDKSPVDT
Lysosomal acid glucosylceramidase (Homo sapiens), sequence (P04062 whole entry, looked up): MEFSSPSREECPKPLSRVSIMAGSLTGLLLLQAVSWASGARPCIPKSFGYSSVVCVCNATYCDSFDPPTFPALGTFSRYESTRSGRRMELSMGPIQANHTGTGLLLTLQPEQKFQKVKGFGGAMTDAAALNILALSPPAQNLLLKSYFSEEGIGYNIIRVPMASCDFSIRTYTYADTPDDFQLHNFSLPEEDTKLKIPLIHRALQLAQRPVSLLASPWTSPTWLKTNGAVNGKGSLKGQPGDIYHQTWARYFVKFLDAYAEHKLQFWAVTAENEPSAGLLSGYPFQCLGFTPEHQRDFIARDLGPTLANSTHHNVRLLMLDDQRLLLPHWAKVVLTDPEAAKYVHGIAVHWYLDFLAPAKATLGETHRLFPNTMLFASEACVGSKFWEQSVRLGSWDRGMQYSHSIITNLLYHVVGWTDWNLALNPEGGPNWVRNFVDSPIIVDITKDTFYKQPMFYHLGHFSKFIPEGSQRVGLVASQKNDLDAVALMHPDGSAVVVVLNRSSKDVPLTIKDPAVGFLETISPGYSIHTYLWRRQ
Dual specificity protein kinase CLK4 (Homo sapiens), sequence (Q9HAZ1 whole entry, looked up): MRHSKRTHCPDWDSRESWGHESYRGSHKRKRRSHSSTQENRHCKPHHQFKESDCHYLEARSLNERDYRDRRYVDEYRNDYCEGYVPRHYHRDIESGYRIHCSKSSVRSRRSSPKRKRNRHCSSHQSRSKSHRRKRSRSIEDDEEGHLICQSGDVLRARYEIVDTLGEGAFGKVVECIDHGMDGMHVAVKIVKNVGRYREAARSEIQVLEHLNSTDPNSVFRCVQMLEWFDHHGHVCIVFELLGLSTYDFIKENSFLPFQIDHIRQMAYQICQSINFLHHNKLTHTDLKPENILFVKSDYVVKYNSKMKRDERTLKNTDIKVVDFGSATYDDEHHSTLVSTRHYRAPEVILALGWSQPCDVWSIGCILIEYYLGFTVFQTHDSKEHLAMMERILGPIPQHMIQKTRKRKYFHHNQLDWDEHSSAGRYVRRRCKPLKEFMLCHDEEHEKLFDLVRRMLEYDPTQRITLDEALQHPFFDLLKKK

| Compound | Potency [1] | activity change, negative = inhibition [2] | Potency [3] | activity change, negative = inhibition [4] | activity, negative = inhibition [5] | Potency [6] | Potency [7] | outcome [8] | activity change, negative = inhibition [9] | max response [9, 17] | max response [9, 18] | Potency [10] | Potency [11] | Potency [12] | Potency [13] | Potency [14] | Potency [15] | Potency [16] |
| --- | --- | --- | --- | --- | --- | --- | --- | --- | --- | --- | --- | --- | --- | --- | --- | --- | --- | --- |
| O=c1c(-c2cc(F)cc(F)c2)nc2cncnc2n1-c1ccccc1 | > 11.4 µM (inactive) | -15.8% (inactive) | 12.6 µM (active) | -2.26% (inactive) | -16.9% (inactive) | > 9.22 µM (inactive) | > 46 µM (inactive) | inactive | 6.93% (inactive) | 22.2% | 28.7% | inactive | inactive | inactive | inactive |  |  |  |
| O=c1c(-c2ccc(F)cc2)nc2cnc(N3CCOCC3)nc2n1Cc1cccs1 | > 11.4 µM (inactive) | 14.2% (inactive) | 12.6 µM (active) | 13.3% (inactive) | 18.2% (inactive) | > 9.22 µM (inactive) | > 46 µM (inactive) | inactive | -1.08% (inactive) | 9.38% | 7.2% | inactive | inactive | inactive | inactive | inactive | inactive | inactive |
| Cc1cnc(CNc2ccnc(-c3c(C)noc3C)n2)cn1 | > 11.4 µM (inactive) | 1.51% (inactive) | 12.6 µM (active) | 10.3% (inactive) | 1.5% (inactive) | > 46 µM (inactive) | > 46 µM (inactive) | inactive | 7.48% (inactive) | 24.6% | 37.5% | inactive | inactive | inactive | inactive | inactive | inactive | inactive |
| CCNc1ncc2ncc(=O)n(C3CC3)c2n1 | > 11.4 µM (inactive) | -20.4% (inactive) | 3.16 µM (active) | -6.86% (inactive) | -6.01% (inactive) | > 9.22 µM (inactive) | > 46 µM (inactive) | inactive | 3.55% (inactive) | 13.3% | 13.9% | 14.1 µM (active) | 11.2 µM (active) | 12.6 µM (active) | inactive |  |  |  |
| COc1ccc(-n2c(=O)c(C)nc3cnc(OC)nc32)cc1 | > 11.4 µM (inactive) | 13.3% (inactive) | inactive | 3.92% (inactive) | -15.2% (inactive) | > 9.22 µM (inactive) | > 46 µM (inactive) | inactive | 4.38% (inactive) | 12% | 18.2% | inactive | inactive | inactive | inactive | inactive | inactive |  |
| CN(C)c1ncc2nc(-c3cccc(C#N)c3)c(=O)n(CCC#N)c2n1 | > 11.4 µM (inactive) | -2.98% (inactive) | inactive | 4.07% (inactive) | -8.5% (inactive) | > 9.22 µM (inactive) | > 46 µM (inactive) | inactive | 1.84% (inactive) | 5.81% | 7.25% | inactive | inactive | inactive | inactive | inactive |  | inactive |
| Cc1cnc(CNc2ncncc2-c2c(C)noc2C)cn1 | > 11.4 µM (inactive) | 5.13% (inactive) | inactive | 1.67% (inactive) | -8% (inactive) | > 46 µM (inactive) | > 46 µM (inactive) | inactive | 5.43% (inactive) | 31% | 35% | inactive | inactive | inactive | inactive | inactive | inactive | inactive |
| COc1ccc(-c2nc3cnc(N4CCOCC4)nc3n(C[C@H]3CCCO3)c2=O)cc1 | > 11.4 µM (inactive) | 8.17% (inactive) | 5.01 µM (active) | 15.8% (inactive) | 9.41% (inactive) | > 9.22 µM (inactive) | > 46 µM (inactive) | inactive | 1.98% (inactive) | 4.58% | 6.82% | inactive | inactive | inactive | inactive | inactive |  | inactive |
| COCCn1c(=O)cnc2cnc(Oc3ccc(OC)cc3)nc21 | > 11.4 µM (inactive) | -2.08% (inactive) | 5.01 µM (active) | -2.59% (inactive) | -5.99% (inactive) | > 9.22 µM (inactive) | > 46 µM (inactive) | inactive | 2.42% (inactive) | 12.6% | 10.8% | inactive | inactive | inactive | inactive | inactive | inactive |  |
| Cn1cc(-c2nc3cnc(N4CCNCC4)nc3n(C)c2=O)c2ccccc21 | > 11.4 µM (inactive) | 4.46% (inactive) | 15.8 µM (active) | 6.17% (inactive) | 25.8% (inactive) | > 9.22 µM (inactive) | > 46 µM (inactive) | inactive | 6.84% (inactive) | 11.6% | 17.7% | inactive | inactive | inactive | inactive | inactive | inactive | inactive |
